Assay outcomes (PubChem)
KKLEB cytotox: CF airway cell cytotoxicity counter-screen; 360,000 compounds, 0.36% hits; activity change (cytotoxicity), % at 5 µM; KKLEB CF airway cells viability, ATPlite luminescence, overnight; active compounds read low; cells stimulated with P. aeruginosa culture filtrate; AID 602141;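 active means corrected activity change at or below -50% at 5 µM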
LMP1 NFkB inh: inhibitors of Epstein-Barr LMP1-induced NF-kappaB reporter; LMP1-induced NF-kappaB luciferase reporter cells, luminescence; inhibition, % at 12.5 µM; 350,000 compounds, 0.69% hits; AID 504558; in the data active means inhibition above about 41%;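 further: 0% = neutral control wells and 100% = reference inhibitor control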
TRPM1 prom inh: reduces MITF-dependent TRPM1 promoter luciferase signal. SK-MEL-5 TRPM1 promoter luciferase, 24 h. inhibition, % at 12.5 µM. 330,000 compounds, 0.83% hits. AID 488899;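 active means mean inhibition across replicates of 60% or more, whatever share of single replicates reaches that level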
Peg3 promoter: Peg3 promoter activity inhibition | HeLa PEG-Prom luciferase reporter, luminescence, overnight | 360,000 compounds, 1.7% hits | inhibition, % at 20 µM;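 active means inhibition of at least 50% at 20 µM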
HIF-2a block: inhibitors of HIF-2a. 360,000 compounds, 0.72% hits. inhibition, % at 18.8 µM. 786-0 RCC cells HIF-2a reporter, luciferase luminescence, overnight;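 active means inhibition of the luminescence signal of 40% or more relative to plate controls, in a single-dose primary screen at 18.75 µM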
CF NFkB inh: inhibitors of cystic fibrosis induced NF-kB; inhibition, % at 5 µM; 360,000 compounds, 0.86% hits; KKLEB NF-kB-GFP reporter, PAF-induced, GFP fluorescence overnight; AID 588850;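 active means at least 50% inhibition at 5 µM, scaled per plate between neutral and stimulator controls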;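 further: PAF is a Pseudomonas aeruginosa culture filtrate used as stimulus; plate controls were PAF-stimulated DMSO wells for no effect and unstimulated DMSO wells for full effect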
CF NFkB inh conf: confirmation of cystic fibrosis induced NF-kB inhibitors; AID 602472; inhibition, % at 5 µM; shares compounds with CF NFkB inh; 1,300 compounds, 64% hits; KKLEB CF airway cells, PAF-induced NF-kB-GFP fluorescence, overnight; in the data active means inhibition above about 40%;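 further: stimulus PAF is a Pseudomonas aeruginosa filtrate and not platelet activating factor; plate controls were DMSO wells with stimulus for no effect and unstimulated DMSO wells for full effect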
Starred values were filed as active, the others as inactive. An excerpt weighted towards active compounds, which were near 3% of everything screened.

How did CCN(CC1CCCO1)C(=O)CCc1nnc(CCc2ccccc2)o1 (configuration not stated) do in these assays?
KKLEB cytotox: 8; LMP1 NFkB inh: 3; Peg3 promoter: -160; HIF-2a block: -193; CF NFkB inh: 10

How did CC1(Cc2ccc(Cl)cc2)C(=O)Nc2ccc(-c3cccnc3)cc21 (configuration not stated) do in these assays?
KKLEB cytotox: -30; Peg3 promoter: 23; HIF-2a block: 16; CF NFkB inh: 79*; CF NFkB inh conf: 91*

Results for CCCc1nc(Cl)c(C#N)c2c1CCCC2 ?
KKLEB cytotox: -12; LMP1 NFkB inh: 9; TRPM1 prom inh: -13; Peg3 promoter: -6; HIF-2a block: 18; CF NFkB inh: 68*; CF NFkB inh conf: 76*

What do the screens show for `O=C(/C=C/c1cccs1)Nc1cccc(NC(=O)/C=C/c2cccs2)n1`?
KKLEB cytotox: -22; LMP1 NFkB inh: -11; TRPM1 prom inh: -6; Peg3 promoter: 27; HIF-2a block: -227; CF NFkB inh: 58*; CF NFkB inh conf: 64*

Results for COc1ccccc1[C@]1(C)ON(c2ccccc2C(F)(F)F)C1=O ?
KKLEB cytotox: -14; LMP1 NFkB inh: 73*; TRPM1 prom inh: 59; Peg3 promoter: 82*; HIF-2a block: 35; CF NFkB inh: 56*; CF NFkB inh conf: 70*

What do the screens show for `COC(=O)c1ccc2nc(-c3ccco3)c(Cc3ccccc3)n2c1`?
KKLEB cytotox: -8; Peg3 promoter: -35; HIF-2a block: -17; CF NFkB inh: 54*; CF NFkB inh conf: 10

What do the screens show for `CC(=O)Oc1ccc(N(C(C)=O)S(=O)(=O)c2cccs2)c2ccccc12`?
KKLEB cytotox: -12; LMP1 NFkB inh: 11; TRPM1 prom inh: 33; Peg3 promoter: 8; HIF-2a block: -4; CF NFkB inh: 56*; CF NFkB inh conf: 67*

What do the screens show for `Cc1cc(-n2c(SCc3ccccc3F)nc3n[nH]c(C)c3c2=N)ccc1Cl`?
KKLEB cytotox: -4; LMP1 NFkB inh: -7; TRPM1 prom inh: 0; Peg3 promoter: 21; HIF-2a block: -1; CF NFkB inh: -6

Results for COc1ccc(-c2cnc(N)nc2-c2ccc(OC)cc2O)cc1 ?
KKLEB cytotox: -13; LMP1 NFkB inh: 21; TRPM1 prom inh: -15; Peg3 promoter: 13; HIF-2a block: 31; CF NFkB inh: 56*; CF NFkB inh conf: 51*

Results for CC1(CCc2ccccc2)NC(=O)NC1=O (configuration not stated) ?
KKLEB cytotox: -5; LMP1 NFkB inh: 38; TRPM1 prom inh: -3; Peg3 promoter: 9; HIF-2a block: 10; CF NFkB inh: -10

Results for CC(C)C[C@@H](COCc1ccc(C(F)(F)F)cc1)N1CCN(C(=O)c2ccc(C(F)(F)F)cc2)CCC1=O ?
HIF-2a block: 8

What do the screens show for `CCOc1ccccc1NC(=S)Nc1ccc2cn[nH]c2c1`?
KKLEB cytotox: 2; LMP1 NFkB inh: -2; TRPM1 prom inh: -9; Peg3 promoter: -53; HIF-2a block: -60; CF NFkB inh: 58*; CF NFkB inh conf: 67*

Results for Cn1c(=O)c2cc(NC(=O)NCc3ccccc3)ccc2n1Cc1ccc(Cl)cc1 ?
KKLEB cytotox: -10; Peg3 promoter: 16; HIF-2a block: 2; CF NFkB inh: 10

How did CC1=Nc2ccccc2/C1=C/c1c(C)[nH]c2ccccc12 do in these assays?
KKLEB cytotox: -22; LMP1 NFkB inh: -7; TRPM1 prom inh: 49; Peg3 promoter: 91*; HIF-2a block: 25; CF NFkB inh: 53*; CF NFkB inh conf: -60

Results for COc1ccc(OC)c(-c2nn(-c3ccccc3)cc2C(=O)NC2(C)CCS(=O)(=O)C2)c1 (configuration not stated) ?
KKLEB cytotox: 7; LMP1 NFkB inh: -5; Peg3 promoter: 11; HIF-2a block: 16; CF NFkB inh: -3

What do the screens show for `CC12CCC(=O)C=C1CCC1C2C(O)CC2(C)C1CCC21OCC1=O` (configuration not stated)?
KKLEB cytotox: 12; LMP1 NFkB inh: 7; TRPM1 prom inh: 4; Peg3 promoter: -7; HIF-2a block: 9; CF NFkB inh: 26

What do the screens show for `CCOC(=O)c1c(C)cc2c(CO)n[nH]c(=O)c2c1C`?
KKLEB cytotox: -14; LMP1 NFkB inh: 9; Peg3 promoter: 27; HIF-2a block: 10; CF NFkB inh: 51*; CF NFkB inh conf: 48*

How did Cc1cccc(N=C2NC(=O)/C(=C\c3cccs3)S2)c1 do in these assays?
KKLEB cytotox: -7; LMP1 NFkB inh: -11; TRPM1 prom inh: -43; Peg3 promoter: -95; HIF-2a block: -102; CF NFkB inh: 30

What do the screens show for `O=C(Nc1ccc(F)c(Cl)c1)C1Cc2c(-c3ccccc3Oc3ccccc3)ccnc2O1` (configuration not stated)?
KKLEB cytotox: 10; Peg3 promoter: 23; HIF-2a block: 10; CF NFkB inh: 24

What do the screens show for `O=C(N/N=C/c1ccccc1Cl)c1[nH]c2ccc(Br)cc2c1-c1ccccc1`?
KKLEB cytotox: -14; LMP1 NFkB inh: 9; TRPM1 prom inh: 53; Peg3 promoter: 14; HIF-2a block: 13; CF NFkB inh: 63*; CF NFkB inh conf: 76*

What do the screens show for `COC(=O)C[C@H]1C=C[C@H](NC(=O)c2ccccn2)[C@@H](CO)O1`?
HIF-2a block: 3

Results for OC(c1ccccc1)(c1ccccc1)c1nccc2ccccc12 ?
KKLEB cytotox: -12; LMP1 NFkB inh: -82; TRPM1 prom inh: -9; Peg3 promoter: -14; HIF-2a block: -11; CF NFkB inh: 13

How did CCOC(=O)N1CCN(C(=O)CCN2C(=O)/C(=C\c3cccc(OC)c3)SC2=S)CC1 do in these assays?
KKLEB cytotox: 5; LMP1 NFkB inh: 8; TRPM1 prom inh: -4; Peg3 promoter: 43; HIF-2a block: 14; CF NFkB inh: 8

What do the screens show for `CC(=O)Nc1cc(C(C)C)c(O)c(C(C)C)c1`?
KKLEB cytotox: 1; LMP1 NFkB inh: 2; TRPM1 prom inh: 1; Peg3 promoter: -1; HIF-2a block: 17; CF NFkB inh: 7
